{
  "source": "PubChem BioAssay (EPA / NIEHS)",
  "note": "Some structures have more than one record in an assay (separate samples or runs), and their calls can disagree. Activity calls are given as the source filed them. The calls were made as follows: active = hit-call score of the fitted dose curve at least 0.9, where 1 is the maximum; inactive = score below 0.9.",
  "data": [
    {"test": "ATG_DR4_LXR_CIS: Attagene CIS-FACTORIAL HepG2 Assay for human Liver X Receptor (LXR), DR4 submotif (AID 2282929)", "settings": "HepG2 Attagene DR4 cis-reporter, mRNA transcription; actives raise or lower the signal", "description": "ATG_CIS is a cell-based, multiplexed-readout assay that uses HepG2, a human liver cell line, with measurements taken at 24 hours after chemical dosing in a 24-well plate.ATG_DR4_LXR_CIS is one of 52 assay component(s) measured or calculated from the ATG_CIS assay. It is designed to make measurements of mRNA induction, a form of inducible reporter, as detected with fluorescence intensity signals by Reverse transcription polymerase chain reaction (RT-PCR) and Capillary electrophoresis technology.Data from the assay component ATG_DR4_LXR_CIS was analyzed into 1 assay endpoint. This assay endpoint, ATG_DR4_LXR_CIS, was analyzed with bidirectional fitting relative to DMSO as the negative control and baseline of activity. Using a type of inducible reporter, measures of mRNA for gain or loss-of-signal activity can be used to understand the reporter gene at the transcription factor-level as they relate to the gene NR1H2 and NR1H3. Furthermore, this assay endpoint can be referred to as a primary readout, because this assay has produced multiple assay endpoints where this one serves a reporter gene function. To generalize the intended target to other relatable targets, this assay endpoint is annotated to the nuclear receptor intended target family, where the subfamily is non-steroidal.\nHuman liver HepG2 cells are transiently transfected with multiple reporter transcription units (MRTUs) in 6-well plates using FuGene 6 reagent (Roche; 3 ml FuGene/1 mg DNA). The MRTU constructs are regulated by a cis-regulating element (promoter). […] A major difference between the CIS and TRANS system is that in CIS activities of endogenous TFs are measured, whereas the TRANS assay evaluates changes in activities of exogenous, chimeric NR-Gal4 proteins. […] At the end of 24 hour incubation, total RNA was isolated using TriZol reagent (Invitrogen). The isolated RNA is then reverse-transcribed using oligo(dT) primer and Mo-MLV reverse transcriptase (Invitrogen) with DNAse I (Ambion) treatment for 30 min. The one-tenth of the produced cDNA was amplified by PCR using Taq DNA polymerase (Invitrogen) and two reporter sequence-specific primers. The PCR products were fluorescently labeled by primer extension with 6-arboxyfluorescein (6-FAM) 5'-labeled reporter sequence-specific primer (2 min at 95 C, 20 s at 68 C and 10 min at 72 C) and these products were digested with 5U of HpaI (New England Biolabs) for 2h at 37 C. The fragments were purified using Qiaquick PCR columns (Qiagen), analyzed on an ABI 3130xL genetic analyzer (Applied Biosystems) with peak positions identified by using a set of X-rhodamine (ROX)-labeled MapMarker1000 molecular weight standards (BioVentures). The raw capillary electrophoresis data was processed using Attagraph software (Attagene).", "values": [
      {"smiles": "CC(=O)CN(CC(C)=O)N=O", "outcome": "inactive"},
      {"smiles": "N#CCC#N", "outcome": "inactive"},
      {"smiles": "N#Cc1cccnc1", "outcome": "inactive"},
      {"smiles": "O=C(O)CC(O)(CC(=O)O)C(=O)O", "outcome": "inactive"},
      {"smiles": "Cc1ccccc1OP(=O)(Oc1ccccc1C)Oc1ccccc1C", "AC50": "13.9 µM (active)"},
      {"smiles": "Cc1ccccc1OP(=O)(Oc1ccccc1)Oc1ccccc1", "AC50": "12.3 µM (active)"},
      {"smiles": "O=S1(=O)OC(c2cc(Br)c(O)c(Br)c2)(c2cc(Br)c(O)c(Br)c2)c2ccccc21", "outcome": "inactive"},
      {"smiles": "COc1ccccc1N", "outcome": "inactive"},
      {"smiles": "NNCCO", "outcome": "inactive"},
      {"smiles": "CC(=Cc1ccccc1)[N+](=O)[O-]", "AC50": "5.88 µM (active)"},
      {"smiles": "CCC[CH2][Sn]([Cl])([Cl])[CH2]CCC", "AC50": "0.807 µM (active)"},
      {"smiles": "CCCCCCCCCCCCc1cccc(S(=O)(=O)O)c1", "AC50": "30 µM (active)"},
      {"smiles": "CCOP(=S)(OCC)SCS(=O)(=O)C(C)(C)C", "AC50": "29.2 µM (active)"},
      {"smiles": "CCCCCCCCCCCCN(C)C", "AC50": "50.9 µM (active)"},
      {"smiles": "O=[N+]([O-])c1ccc(Cl)c([N+](=O)[O-])c1", "AC50": "5.36 µM (active)"},
      {"smiles": "C=CC(=O)OCC(COC(=O)C=C)(COC(=O)C=C)COC(=O)C=C", "AC50": "3.12 µM (active)"},
      {"smiles": "CC(C)(C#N)N=NC(C)(C)C#N", "outcome": "inactive"},
      {"smiles": "Cc1cc(C)cc(C)c1", "outcome": "inactive"},
      {"smiles": "CC(C)(c1ccc(O)c(-c2ccccc2)c1)c1ccc(O)c(-c2ccccc2)c1", "AC50": "4.85 µM (active)"},
      {"smiles": "Nc1nc(=S)[nH][nH]1", "outcome": "inactive"},
      {"smiles": "C=CCCl", "outcome": "inactive"},
      {"smiles": "CN(C1CCCCC1)C1CCCCC1", "outcome": "inactive"},
      {"smiles": "Brc1c(Br)c(Br)c(Oc2c(Br)c(Br)c(Br)c(Br)c2Br)c(Br)c1Br", "outcome": "inactive"},
      {"smiles": "CN(CCCC(O)c1cccnc1)N=O", "note": "(stereo not given)", "outcome": "inactive"},
      {"smiles": "c1cc[c]([Sb]([c]2ccccc2)[c]2ccccc2)cc1", "AC50": "9.64 µM (active)"},
      {"smiles": "CCOCn1c(-c2ccc(Cl)cc2)c(C#N)c(Br)c1C(F)(F)F", "AC50": "8.63 µM (active)"},
      {"smiles": "Oc1cccc(-c2ccccc2)c1", "outcome": "inactive"},
      {"smiles": "CC(C)(C)c1ccc(CCOc2ncnc3ccccc23)cc1", "outcome": "inactive"},
      {"smiles": "O=C(Cc1ccccc1)OCCc1ccccc1", "outcome": "inactive"},
      {"smiles": "CN(C)c1ccc(N=O)cc1", "AC50": "9.26 µM (active)"},
      {"smiles": "COCCl", "outcome": "inactive"},
      {"smiles": "O=C(Cl)OCCOCCOC(=O)Cl", "outcome": "inactive"},
      {"smiles": "CC1(C)COP(Oc2ccccc2)OC1", "outcome": "inactive"},
      {"smiles": "OC[C@@H](O)[C@H]1O[C@@H]2O[C@H](C(Cl)(Cl)Cl)O[C@@H]2[C@H]1O", "outcome": "inactive"},
      {"smiles": "CC(C)[C@@H](Nc1ccc(C(F)(F)F)cc1Cl)C(=O)OC(C#N)c1cccc(Oc2ccccc2)c1", "note": "(stereo not given in full)", "outcome": "inactive"},
      {"smiles": "Nc1ccc(N)cc1", "AC50": "44.6 µM (active)", "outcome": "inactive"},
      {"smiles": "CCN(N=O)C(N)=O", "outcome": "inactive"},
      {"smiles": "CCC(C)(C#N)N=NC(C)(C#N)CC", "note": "(stereo not given)", "outcome": "inactive"},
      {"smiles": "N#Cc1ccncc1", "outcome": "inactive"}
    ]}
  ]
}
